{
  "source": "PubChem BioAssay",
  "key": {"[1]": {"assay": "StAR promoter reporter inhibitors, counter-screen for LRH-1 inverse agonist project, cell-based, luminescence, high throughput (AID 651611; in the data active = inhibition above about 28%)", "settings": "StAR promoter luciferase reporter counterscreen, at 3.6 µM, active compounds read high"}, "[2]": {"target": "Nuclear receptor subfamily 5 group A member 2 (Homo sapiens) (UniProt O00482)", "sequence (O00482 whole entry, looked up)": "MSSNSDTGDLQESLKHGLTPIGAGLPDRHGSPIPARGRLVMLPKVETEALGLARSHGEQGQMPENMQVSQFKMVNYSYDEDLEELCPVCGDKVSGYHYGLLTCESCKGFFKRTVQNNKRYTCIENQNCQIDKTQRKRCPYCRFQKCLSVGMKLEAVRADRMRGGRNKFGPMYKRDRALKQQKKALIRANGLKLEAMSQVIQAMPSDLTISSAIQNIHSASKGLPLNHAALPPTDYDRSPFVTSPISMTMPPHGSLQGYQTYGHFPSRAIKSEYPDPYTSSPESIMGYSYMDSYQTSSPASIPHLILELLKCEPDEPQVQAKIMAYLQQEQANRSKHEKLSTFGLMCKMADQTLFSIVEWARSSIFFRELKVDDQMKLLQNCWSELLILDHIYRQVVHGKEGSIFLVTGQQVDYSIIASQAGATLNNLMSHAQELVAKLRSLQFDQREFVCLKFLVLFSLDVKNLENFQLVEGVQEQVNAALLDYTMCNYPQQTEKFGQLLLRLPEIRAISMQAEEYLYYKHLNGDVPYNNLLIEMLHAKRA", "assay": "NR5A2 activity suppression in reporter cells – cell-based, luminescence, confirmation (AID 651613);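 also: HEK293T cells co-transfected with LRH-1 and StAR promoter luciferase reporter; 0% = vehicle wells and 100% = parental cells lacking receptor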", "settings": "cell-based LRH-1 luciferase reporter, inverse agonism; at 3.6 µM; active compounds read high"}, "[3]": {"target": "Steroidogenic factor 1 (Homo sapiens) (UniProt Q13285)", "sequence (Q13285 whole entry, looked up)": "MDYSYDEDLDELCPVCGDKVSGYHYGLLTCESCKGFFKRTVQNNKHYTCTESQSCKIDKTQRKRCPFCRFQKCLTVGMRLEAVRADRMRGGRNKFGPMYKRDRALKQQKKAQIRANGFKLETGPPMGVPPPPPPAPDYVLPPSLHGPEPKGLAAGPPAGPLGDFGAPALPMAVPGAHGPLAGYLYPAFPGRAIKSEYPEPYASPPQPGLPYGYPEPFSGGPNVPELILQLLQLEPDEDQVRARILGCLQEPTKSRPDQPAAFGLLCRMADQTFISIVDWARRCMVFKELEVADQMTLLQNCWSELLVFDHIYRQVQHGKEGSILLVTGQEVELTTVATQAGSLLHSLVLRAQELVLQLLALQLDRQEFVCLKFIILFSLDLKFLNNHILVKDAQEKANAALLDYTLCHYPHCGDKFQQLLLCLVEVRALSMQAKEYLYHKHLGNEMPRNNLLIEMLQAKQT", "assay": "inverse agonism at SF1 nuclear receptor – cell-based, luminescence, high throughput, counter-screen for LRH-1 inverse agonist project (AID 651614; in the data active = inhibition above about 44%;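 also: cells cotransfected with StAR promoter reporter and SF1 expression vector; 0% = vehicle on cells with receptor and 100% = vehicle on cells lacking receptor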)", "settings": "cell-based SF1 luciferase reporter, at 3.6 µM, active compounds read high"}, "[4]": {"assay": "compounds suppressing VP16-driven luciferase signal – cell-based, luminescence, high throughput, counter-screen for LRH-1 inverse agonist project (AID 651615; in the data active = inhibition above about 33%)", "settings": "Gal4-VP16 luciferase reporter cells, at 3.6 µM, active compounds read high"}},
  "note": "Values without a mark were called inactive. Calls of active or inactive are those of the source. Rule as the data show it, unless noted: active = inhibition above about 42%; inactive = the rest.",
  "data": [
    {"compound": "CC(=O)C(C(C)=O)c1c(Cl)c(O)c(O)c2c(C(=O)c3ccccc3)coc12", "values": [
      {"measurement": "inhibition", "setting": "[1]", "value": "73.1% (active)"},
      {"measurement": "inhibition", "setting": "[2]", "value": "100% (active)"},
      {"measurement": "inhibition", "setting": "[3]", "value": "92.8% (active)"},
      {"measurement": "inhibition", "setting": "[4]", "value": "90.2% (active)"}
    ]},
    {"compound": "Cc1ccc(S(=O)(=O)N2CC(O)CC2C(=O)OCC(=O)Nc2ccc([N+](=O)[O-])cc2C(F)(F)F)cc1C", "note": "(stereo unspecified)", "values": [
      {"measurement": "inhibition", "setting": "[1]", "value": 18.7, "unit": "%"},
      {"measurement": "inhibition", "setting": "[2]", "value": "60.5% (active)"},
      {"measurement": "inhibition", "setting": "[3]", "value": "56% (active)"},
      {"measurement": "inhibition", "setting": "[4]", "value": -5.69, "unit": "%"}
    ]},
    {"compound": "COc1cc(C(=O)NC2CCN(C)CC2)ccc1Nc1ncc2c(n1)N(CCc1ccccc1)CCC(=O)N2C", "values": [
      {"measurement": "inhibition", "setting": "[1]", "value": "63.2% (active)"},
      {"measurement": "inhibition", "setting": "[2]", "value": "54.8% (active)"},
      {"measurement": "inhibition", "setting": "[3]", "value": "47.4% (active)"},
      {"measurement": "inhibition", "setting": "[4]", "value": -166, "unit": "%"}
    ]},
    {"compound": "Cc1cc(C)c2c(NC(=O)CCl)nn(C)c2n1", "values": [
      {"measurement": "inhibition", "setting": "[1]", "value": "46.8% (active)"},
      {"measurement": "inhibition", "setting": "[2]", "value": "64.2% (active)"},
      {"measurement": "inhibition", "setting": "[3]", "value": "68.7% (active)"},
      {"measurement": "inhibition", "setting": "[4]", "value": -39.7, "unit": "%"}
    ]},
    {"compound": "O=C(Nc1c(F)cccc1F)c1cnc(N2CCN(c3ccccn3)CC2)c2ccccc12", "values": [
      {"measurement": "inhibition", "setting": "[1]", "value": "41.4% (active)"},
      {"measurement": "inhibition", "setting": "[2]", "value": 41, "unit": "%"},
      {"measurement": "inhibition", "setting": "[3]", "value": 35.2, "unit": "%"},
      {"measurement": "inhibition", "setting": "[4]", "value": 17.4, "unit": "%"}
    ]},
    {"compound": "C=CCn1c(SCC(=O)Nc2ccccc2C)nc(O)cc1=O", "values": [
      {"measurement": "inhibition", "setting": "[1]", "value": 9.34, "unit": "%"},
      {"measurement": "inhibition", "setting": "[2]", "value": "57.8% (active)"},
      {"measurement": "inhibition", "setting": "[3]", "value": "52.2% (active)"},
      {"measurement": "inhibition", "setting": "[4]", "value": -13.2, "unit": "%"}
    ]},
    {"compound": "COc1ccc(/C=C2/CSC/C(=C/c3ccc(OC)c(OC)c3)C2=O)cc1OC", "values": [
      {"measurement": "inhibition", "setting": "[1]", "value": -4.62, "unit": "%"},
      {"measurement": "inhibition", "setting": "[2]", "value": "74.5% (active)"},
      {"measurement": "inhibition", "setting": "[3]", "value": "74.9% (active)"},
      {"measurement": "inhibition", "setting": "[4]", "value": "76.8% (active)"}
    ]},
    {"compound": "O=C(c1ccccc1)N1CCN(c2ccc([N+](=O)[O-])c(N3CCOCC3)c2)CC1", "values": [
      {"measurement": "inhibition", "setting": "[1]", "value": 9.16, "unit": "%"},
      {"measurement": "inhibition", "setting": "[2]", "value": 39.5, "unit": "%"},
      {"measurement": "inhibition", "setting": "[3]", "value": 34.7, "unit": "%"},
      {"measurement": "inhibition", "setting": "[4]", "value": 3.81, "unit": "%"}
    ]},
    {"compound": "COC(=O)c1ccc([C@H](NC(=O)c2ccco2)[C@]2(C)C[C@H]2C2CCCCC2)cc1", "values": [
      {"measurement": "inhibition", "setting": "[1]", "value": 4.8, "unit": "%"},
      {"measurement": "inhibition", "setting": "[2]", "value": 30.3, "unit": "%"},
      {"measurement": "inhibition", "setting": "[3]", "value": 21.1, "unit": "%"},
      {"measurement": "inhibition", "setting": "[4]", "value": 2.54, "unit": "%"}
    ]}
  ]
}
